# Reference: PubChem BioAssay (NCATS)
# Records with an inconclusive call do not appear. A number with no mark means an inactive call. Active and inactive are the calls of the source. The call rests on the fitted dose curve; in most records, active means well fitted inhibition curve with a large enough effect; inconclusive means small, poorly fitted or top-dose-only effect; inactive means flat fitted curve, though single readings scatter.
# Experiments:
# Experiment in all cases: Cytotoxic Profiling of Annotated Libraries Using Quantitative High-Throughput Screening (AID 1296008); further: nearly all actives have a fitted effect of over 60% in size
# Conditions in all cases: Five cell lines viability, CellTiter-Glo ATP luminescence, 48-72 h; max response: active compounds read low
# HEK293 = tested on: HEK293
# How it was run: (§1)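 Compounds were pin-transferred onto cells and incubated 48 or 72 hr at 37 degree Celsius, 95% humidity. CellTiter-Glo was added, plates sat 10 min at room temperature, then ATP-coupled luminescence was imaged as the viability read-out.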
# KB-3-1 = tested on: KB-3-1
# How it was run: as §1
# NIH3T3 = tested on: NIH3T3
# How it was run: as §1
# On the % scale 0 is the no-effect control and ±100 the full control effect; potency means the concentration at half of the fitted maximal effect.
smiles,measurement,setting,value
Cc1c(NC(=O)c2cc(C(N)=O)nc3cc(F)ccc23)c(C(F)(F)F)nn1Cc1ccc(C#N)cc1,Potency,HEK293,0.0862 µM (active)
same,max response,KB-3-1,4.52%
C/C=C/c1ccc2oc(-c3ccc(O)c(OC)c3)c(C)c2c1,max response,HEK293,-4.11%
same,max response,KB-3-1,6.52%
same,max response,NIH3T3,-2.29%
C/C=C(\C)C(=O)OCC1OC(OC2OC(COC(=O)/C(C)=C/C)C(OC3OC(CO)C(OC(=O)/C(C)=C/C)C(OC(=O)/C(C)=C/C)C3O)C(O)C2O)C(O)C(O)C1OC1OC(CO)C(OC(=O)/C(C)=C/C)C(OC(=O)/C(C)=C/C)C1O (stereo not given),max response,HEK293,-7.34%
same,max response,KB-3-1,-4.08%
same,max response,NIH3T3,-26.7%
Cc1cccc(C)c1OCc1cc(C(=O)N2CCC(c3ccncc3)CC2)no1,Potency,HEK293,6.51 µM (active)
same,Potency,KB-3-1,8.2 µM (active)
same,max response,NIH3T3,-17.2%
CCN1CCN(Cc2ccc(Nc3ncc(F)c(-c4cc(F)c5nc(C)n(C(C)C)c5c4)n3)nc2)CC1,Potency,HEK293,3.66 µM (active)
same,Potency,KB-3-1,6.51 µM (active)
same,max response,NIH3T3,1.34%
CCOc1cc(N2CCC(O)CC2)ccc1Nc1ncc2c(n1)N(C1CCCC1)CCC(=O)N2C,Potency,HEK293,5.8 µM (active)
same,Potency,KB-3-1,7.31 µM (active)
same,Potency,NIH3T3,4.11 µM (active)
CCNC(=O)C1OC(n2cnc3c(N)nc(NCCc4ccc(CCC(=O)O)cc4)nc32)C(O)C1O (stereo not given),max response,HEK293,0.517%
same,max response,KB-3-1,-5.77%
same,max response,NIH3T3,-0.422%
Cc1ccc(C(=O)N(CCCN)C(c2oc3cc(Cl)ccc3c(=O)c2Cc2ccccc2)C(C)C)cc1 (stereo not given),max response,HEK293,-125%
same,Potency,KB-3-1,0.0065 µM (active)
Nc1ncnc2c([C@@H]3N[C@H](CO)[C@@H](O)[C@H]3O)c[nH]c12,max response,HEK293,1.17%
same,max response,KB-3-1,5.62%
same,max response,NIH3T3,-4.07%
COc1cc(N)c(Cl)cc1C(=O)NC[C@@H]1CCN2CCC[C@@H]12,max response,HEK293,-3.94%
same,max response,KB-3-1,-4.24%
same,max response,NIH3T3,-6%
CC(C)=CCC[C@](C)(O)[C@H]1CC[C@]2(C)[C@@H]1[C@H](O)CC1[C@@]3(C)CC[C@H](O)C(C)(C)[C@@H]3[C@@H](O[C@@H]3O[C@H](CO)[C@@H](O)[C@H](O)[C@H]3O[C@@H]3O[C@H](CO)[C@@H](O)[C@H](O)[C@H]3O)C[C@]12C (stereo not given in full),max response,HEK293,-11.9%
same,max response,KB-3-1,3.39%
same,outcome,NIH3T3,inactive
O=C(Nc1ccc(-c2ccncc2)cc1)N[C@H](CO)c1ccccc1,max response,HEK293,-14.1%
same,outcome,KB-3-1,inactive
same,max response,NIH3T3,-5.95%
COc1ccc(C2(O)c3ccccc3NC(=O)C2O)cc1 (stereo not given),max response,HEK293,-5.12%
same,outcome,KB-3-1,inactive
same,outcome,NIH3T3,inactive
O=C(O)c1ccc(OC2OC(CO)C(O)C(O)C2O)cc1 (stereo not given),max response,HEK293,-2.82%
same,max response,KB-3-1,6.64%
same,max response,NIH3T3,1.85%
COc1cc(O)cc(C)c1C(=O)OC1C(CO)OC(OC2C(O)C(O)C(O)C(O)C2O)C(O)C1O (stereo not given),max response,HEK293,4.85%
same,max response,KB-3-1,2.63%
same,max response,NIH3T3,-8.82%
Cc1cccc(/C=N/Nc2cc(N3CCOCC3)n3nc(-c4ccncc4)cc3n2)c1,Potency,HEK293,5.8 µM (active)
same,max response,KB-3-1,-17.8%
same,Potency,NIH3T3,0.651 µM (active)
CC1(C)[C@@H](O)CC[C@]2(C)[C@H]3CC=C4[C@@H]5C[C@](C)(C(=O)O)CC[C@]5(C)CC[C@@]4(C)[C@]3(C)CC[C@@H]12,max response,HEK293,2.45%
same,max response,KB-3-1,8.76%
same,max response,NIH3T3,0.034%
C=CC1C(OC2OC(CO)C(O)C(O)C2O)OC=C2C(=O)N3C(C(=O)O)Cc4c([nH]c5ccccc45)C3CC21 (stereo not given),max response,HEK293,0.732%
same,max response,KB-3-1,6.21%
same,max response,NIH3T3,-3.8%
Cc1cc(Nc2ccc(NC(=O)c3ccc(Nc4ccnc5ccccc45)cc3)cc2)nc(N)n1,Potency,HEK293,3.26 µM (active)
same,Potency,KB-3-1,4.61 µM (active)
same,Potency,NIH3T3,18.4 µM (active)
CC1(C)CC[C@]2(C(=O)O[C@@H]3O[C@H](CO)[C@@H](O)[C@H](O)[C@H]3O)CC[C@]3(C)C(=CCC4[C@@]5(C)C[C@@H](O)[C@H](O)[C@](C)(C=O)C5CC[C@]43C)[C@@H]2[C@@H]1O (stereo not given in full),max response,HEK293,-5.81%
same,outcome,KB-3-1,inactive
same,max response,NIH3T3,0.296%
CC1(C)CCC2(C(=O)OC3OC(CO)C(O)C(O)C3O)CCC3(C)C(=CCC4C5(C)CCC(O)C(C)(C(=O)O)C5CCC43C)C2C1O (stereo not given),max response,HEK293,4.09%
same,max response,KB-3-1,1.65%
same,max response,NIH3T3,0.934%
CN(C)CC1CCOC1(c1ccccc1)c1ccccc1 (stereo not given),max response,HEK293,-21.7%
same,max response,KB-3-1,5.01%
same,outcome,NIH3T3,inactive
C=C1C(O)C(O)C2(CC3C(C)=CCC4C(C)(CO)CCCC34C)OC2C1O (stereo not given),max response,HEK293,-13.5%
same,max response,KB-3-1,-3.07%
same,max response,NIH3T3,-5.46%
O=C1CCC(=O)N(O)CCCCCNC(=O)CCC(=O)N(O)CCOCCNC(=O)CCC(=O)N(O)CCCCCN1,max response,HEK293,1.01%
same,outcome,KB-3-1,inactive
same,outcome,NIH3T3,inactive
O=C1CC2(CCCC2)[C@H](O)C(=O)N1CCCCN1CCN(c2ncccn2)CC1,max response,HEK293,-2.49%
same,max response,KB-3-1,-7.77%
same,max response,NIH3T3,-13.6%
C[C@@H](Oc1cc(-n2cnc3ccc(OC4CCN(C)CC4)cc32)sc1C(N)=O)c1ccccc1C(F)(F)F,Potency,HEK293,0.0411 µM (active)
same,Potency,KB-3-1,0.0092 µM (active)
same,Potency,NIH3T3,5.8 µM (active)
O=S(=O)(NCC1CC1)c1ccc(Nc2nccc(N3CCCc4cc(O)ccc43)n2)cc1,Potency,HEK293,1.64 µM (active)
same,Potency,KB-3-1,14.6 µM (active)
same,Potency,NIH3T3,5.8 µM (active)
O=S(=O)(Nc1ccccn1)c1ccc(N=Cc2c(O)[nH]c3ccc4ncsc4c23)cc1,max response,HEK293,-3.48%
same,max response,KB-3-1,-4.18%
same,outcome,NIH3T3,inactive
C=C1C(=O)O[C@H](CCC)[C@H]1C(=O)O,max response,HEK293,-3.38%
same,max response,KB-3-1,2.02%
same,outcome,NIH3T3,inactive
COC(=O)CCc1cc2ccoc2c(OC)c1O[C@@H]1O[C@H](CO)[C@@H](O)[C@H](O)[C@H]1O,max response,HEK293,-10.4%
same,outcome,KB-3-1,inactive
same,max response,NIH3T3,0.737%
N=c1nc2n(cc1F)C1OC(CO)C(O)C1O2 (stereo not given),Potency,HEK293,5.17 µM (active)
same,max response,KB-3-1,-7.19%
same,Potency,NIH3T3,2.06 µM (active)
C[C@@H]1O[C@@H](O[C@H]2[C@H](O[C@H]3[C@H](O[C@H]4CC[C@@]5(C)C(CC[C@]6(C)C5CC=C5[C@@H]7CC(C)(C)C[C@@H](O)[C@]7(C)CC[C@]56C)[C@@]4(C)CO)O[C@H](C(=O)O)[C@@H](O)[C@@H]3O)OC[C@H](O)[C@@H]2O)[C@H](O)[C@H](O)[C@H]1O (stereo not given in full),max response,HEK293,-4.78%
same,max response,KB-3-1,-1.37%
same,max response,NIH3T3,-4.51%
COc1cc(Br)c(S(=O)(=O)Nc2ccc(C(F)(F)F)c(O[C@@H]3CCN(C)C3)c2)cc1OC,max response,HEK293,-36.5%
same,max response,KB-3-1,-11.3%
same,max response,NIH3T3,-2.88%
Cn1c(=O)n(-c2ccc(C(C)(C)C#N)cc2)c2c3cc(C#Cc4cccnc4)ccc3ncc21,Potency,HEK293,0.0893 µM (active)
same,Potency,KB-3-1,0.142 µM (active)
same,Potency,NIH3T3,0.2 µM (active)
Cc1cc(O)c(-c2ccc([C@@H](C)CN(C)C)cc2)c2c1[nH]c(=O)c1sccc12,Potency,HEK293,0.0259 µM (active)
same,Potency,KB-3-1,0.0461 µM (active)
same,Potency,NIH3T3,0.231 µM (active)
CN(C)C/C=C/C(=O)Nc1cccc(C(=O)Nc2ccc(Nc3nccc(-c4cccnc4)n3)cc2)c1,Potency,HEK293,5.8 µM (active)
same,Potency,KB-3-1,3.66 µM (active)
same,Potency,NIH3T3,10.3 µM (active)
Cc1ccc(NC(=O)Nc2cc(C(F)(F)F)ccc2F)cc1Nc1ccc2c(c1)NC(=O)/C2=C\c1ccc[nH]1,Potency,HEK293,11.6 µM (active)
same,Potency,KB-3-1,20.6 µM (active)
same,Potency,NIH3T3,18.4 µM (active)
O=C1CSc2ccccc2N1Cc1cccc(C(F)(F)F)c1,max response,HEK293,-20.3%
same,max response,KB-3-1,-14%
same,max response,NIH3T3,4.03%
CC(=O)O[C@H]1C(=O)[C@@]2(C)[C@H]([C@H](OC(=O)c3ccccc3)[C@]3(O)C[C@H](OC(=O)[C@H](O)[C@@H](NC(=O)c4ccccc4)c4ccccc4)C(C)=C1C3(C)C)[C@]1(OC(C)=O)CO[C@@H]1C[C@@H]2O,Potency,HEK293,0.0055 µM (active)
same,Potency,KB-3-1,0.0098 µM (active)
same,Potency,NIH3T3,0.031 µM (active)
CC(C)C(CO)Nc1nc(Nc2cc(N)cc(Cl)c2)c2ncn(C(C)C)c2n1 (stereo not given),Potency,HEK293,16.4 µM (active)
same,Potency,KB-3-1,10.3 µM (active)
same,Potency,NIH3T3,3.66 µM (active)
CCC[C@@H]1O[C@@H]2C[C@H]3[C@@H]4CCC5=CC(=O)C=C[C@]5(C)[C@H]4[C@@H](O)C[C@]3(C)[C@]2(C(=O)CO)O1,max response,HEK293,0.791%
same,outcome,KB-3-1,inactive
same,max response,NIH3T3,-20.8%
CC(=O)OC[C@@]12C(=O)C[C@@H](C)[C@]3(C[C@@H](c4ccoc4)O[C@H]3OC(C)=O)[C@H]1CCC[C@]21CO1,max response,HEK293,-5.69%
same,max response,KB-3-1,-1.02%
same,max response,NIH3T3,3.02%
COc1cc2ncnc(Nc3ccc(O)cc3)c2cc1OC,max response,HEK293,-8.09%
same,max response,KB-3-1,3.01%
same,max response,NIH3T3,2.24%
COc1ccc(-c2ccc3c(N4CCOCC4)nc(N4CC(C)OC(C)C4)nc3n2)cc1CO (stereo not given),Potency,HEK293,1.16 µM (active)
same,Potency,KB-3-1,1.64 µM (active)
same,Potency,NIH3T3,1.84 µM (active)
COc1ccc(C2COc3cc(O)ccc3C2)c(O)c1 (stereo not given),max response,HEK293,-0.71%
same,max response,KB-3-1,-10.5%
same,max response,NIH3T3,4.68%
C=C(C(=O)OC)C1C(O)CC2(C)C(=O)CCC(O)(CO)C2C1O (stereo not given),max response,HEK293,-2.27%
same,max response,KB-3-1,-0.746%
same,outcome,NIH3T3,inactive
c1cn2cc(-c3ccc4cn[nH]c4c3)nc(Nc3ccc(N4CCOCC4)cc3)c2n1,Potency,HEK293,18.4 µM (active)
same,max response,KB-3-1,3.1%
same,max response,NIH3T3,-11.5%
Cc1ncc(CCCN(C)C)cc1Nc1ncc2c(n1)-c1ccc(C(F)(F)F)cc1NC(=S)C2,max response,HEK293,-92.5%
same,Potency,KB-3-1,0.0046 µM (active)
same,Potency,NIH3T3,3.66 µM (active)
CC(=O)N[C@@H](C(=O)O[C@H]1CCC(C)(C)[C@@H]2CCC3=C(COC3=O)[C@@]12C)C(C)C,max response,HEK293,1.75%
same,max response,KB-3-1,-11.9%
same,outcome,NIH3T3,inactive
